# Assay results published in PubChem BioAssay (NCI).
# “And” between values parts separate entries of the source, which are not always exact repeats. Identical values can stand only once. Compounds without any hit were thinned out: in the full panel of roughly 83,000, 20% have a hit.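 Single-dose data. Exposure time 48 hours. Values below 10 considered active.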 The source made the active and inactive calls.
# Assays:
# Assay in all cases: NCI-60 one-dose screen, 48 h (100 = growth as untreated, 0 = no growth, -100 = all killed)
# Settings in all cases: 10 µM unless noted
# SK-MEL-2 melanoma = tested on: SK-MEL-2 melanoma
# EKVX NSCLC = tested on: EKVX NSCLC
# SN12C renal = tested on: SN12C renal
# UO-31 renal = tested on: UO-31 renal
# TK-10 renal = tested on: TK-10 renal
# ACHN renal = tested on: ACHN renal
# CAKI-1 renal = tested on: CAKI-1 renal
# A498 renal = tested on: A498 renal
# CCRF-CEM leukemia = tested on: CCRF-CEM leukemia
# MOLT-4 leukemia = tested on: MOLT-4 leukemia
Structure (SMILES),growth (SK-MEL-2 melanoma),growth (EKVX NSCLC),growth (SN12C renal),growth (UO-31 renal),growth (TK-10 renal),growth (ACHN renal),growth (CAKI-1 renal),growth (A498 renal),growth (CCRF-CEM leukemia),growth (MOLT-4 leukemia)
Cn1cc(-c2csc(-c3cn(CCOC(N)=O)c4ccccc34)n2)c2cccnc21,84.8% (inactive),68.7% (inactive),88.3% (inactive),79.6% (inactive),82.6% (inactive),97% (inactive),88.2% (inactive),19% (inactive),73.9% (inactive),69.1% (inactive)
COC(=O)N/N=C/c1c[n+]([O-])c2ccccc2[n+]1[O-],112% (inactive),100% (inactive),99.6% (inactive),86.6% (inactive),119% (inactive),100% (inactive),89.1% (inactive),98% (inactive),94% (inactive),104% (inactive)
C=C1C(=O)O[C@H]2[C@H]1CC/C(COC(=O)NCc1ccc(Cn3c(=O)sn(CCCI)c3=O)cc1)=C\CC[C@@]1(C)O[C@@H]21,68.5% (inactive),91.7% (inactive),2.19% (active),-30.1% (active),0.113% (active),16.2% (inactive),33.7% (inactive),105% (inactive),-9.69% (active),9.74% (active)
C=C(C)[C@@H]1CC[C@]2(C(=O)O)CC[C@]3(C)[C@H](CC[C@@H]4[C@@]5(C)CCC(N)C(C)(C)[C@@H]5CC[C@]43C)[C@@H]12 (stereo not given in full),93% (inactive),67.6% (inactive),-7.83% (active),63.4% (inactive),47.8% (inactive),8.7% (active),48.6% (inactive),78.1% (inactive),-8.42% (active),25.7% (inactive)
COc1cc(C(=O)c2ccccc2C(=O)O)c(OC)c2c1CCCC2,115% (inactive),87.7% (inactive),96.4% (inactive) and 98.3% (inactive),81.9% (inactive) and 84.1% (inactive),67.5% (inactive) and 107% (inactive),102% (inactive) and 103% (inactive),98.2% (inactive) and 98.9% (inactive),52.8% (inactive) and 110% (inactive),113% (inactive) and 90.4% (inactive),86.3% (inactive) and 95.7% (inactive)
C=C(CNCCc1ccc(O)cc1)[C@@H]1CC[C@]2(CO)CC[C@]3(C)[C@H](CC[C@@H]4[C@@]5(C)CCC(NCCc6ccc(O)cc6)C(C)(C)[C@@H]5CC[C@]43C)[C@@H]12 (stereo not given in full),-84.2% (active),-85.7% (active),-85.1% (active),-93.7% (active),-92.6% (active),-98.9% (active),-57.7% (active),-96.6% (active),-43.1% (active),-49.1% (active)
COc1cc2ncnc(Nc3ccc(F)c(Cl)c3)c2cc1OCC(=O)N1CCCCC1,88.1% (inactive),63.5% (inactive),76.4% (inactive),43.5% (inactive),23.9% (inactive),32.2% (inactive),44.5% (inactive),43.5% (inactive),94.2% (inactive),73.8% (inactive)
O=C(N=Nc1c(O)[nH]c2ccccc12)Nc1ccccc1Cl,102% (inactive),86.6% (inactive),86.4% (inactive),68.1% (inactive),107% (inactive),99% (inactive),80.5% (inactive),96.5% (inactive),91.9% (inactive),93.3% (inactive)
CC/C(=C(/c1ccc(O)cc1)c1ccc(OCCN2CCCCCC2)cc1)c1ccc(Cl)cc1,96.5% (inactive),91.9% (inactive),74.5% (inactive),65.7% (inactive),91.6% (inactive),99.9% (inactive),95.8% (inactive),97.7% (inactive),20.7% (inactive),17% (inactive)
COc1ccc(/C=C2\COc3ccc(O)c(O)c3C2=O)c(OC)c1OC,70.3% (inactive),65.7% (inactive),0.808% (active),-5.7% (active),45.1% (inactive),12.5% (inactive),39% (inactive),109% (inactive),3.07% (active),1.41% (active)
Nc1[nH]nc(Nc2ccccc2)c1-c1nc2ccccc2s1,26.8% (inactive),19% (inactive),34.2% (inactive),18.8% (inactive),23% (inactive),15.5% (inactive),25.1% (inactive),46.8% (inactive),8.45% (active),4.06% (active)
CON1CCC[C@]2(C)[C@H]3CC[C@@H]4[C@H]5[C@@H](O)C(C)(C)CC[C@]5(CO)CC[C@@]4(C)[C@]3(C)CC[C@H]2C1(C)C,103% (inactive),98.1% (inactive),93.1% (inactive),95.2% (inactive),105% (inactive),107% (inactive),97.4% (inactive),114% (inactive),94.5% (inactive),83.7% (inactive)
CN1CCN(CCCN2c3ccccc3Sc3ccc(Cl)cc32)CC1,106% (inactive),75% (inactive) and 77.4% (inactive),64% (inactive) and 76.7% (inactive),54.5% (inactive),74.9% (inactive) and 85.8% (inactive),62.9% (inactive) and 85.2% (inactive),55.2% (inactive) and 60.7% (inactive),82.2% (inactive) and 79.4% (inactive),80.1% (inactive) and 75.9% (inactive),70.3% (inactive) and 73.9% (inactive)
O=C(Nc1cc(C(F)(F)F)cc(C(F)(F)F)c1)c1cc(Cl)ccc1O,-40.3% (active),1.8% (active) and 3.4% (active),-4.82% (active) and -10.6% (active),-64.4% (active) and -19.6% (active),-8.88% (active) and 5.69% (active),-14% (active) and 2.27% (active),-20.5% (active) and -23.8% (active),-44.7% (active) and -69.3% (active),-12.3% (active) and -10.4% (active),-38.9% (active) and -44.7% (active)
Nc1n[nH]c2cccc(C#Cc3cccc(C(=O)Nc4ccc(CN5CCOCC5)c(C(F)(F)F)c4)c3)c12,23.3% (inactive),63.4% (inactive),54.8% (inactive),22.3% (inactive),76.2% (inactive),24.8% (inactive),73.4% (inactive),67.5% (inactive),20.7% (inactive),16.9% (inactive)
O=C(/C=C/c1ccc([N+](=O)[O-])cc1)c1ccccc1,91.1% (inactive),90.8% (inactive),99.8% (inactive),74.8% (inactive),68.9% (inactive),99.6% (inactive),96.2% (inactive),103% (inactive),76.7% (inactive),55.1% (inactive)
CC(C)(C)c1cc(C(C)(C)c2ccccc2)cc(Cc2cc(C(C)(C)c3ccccc3)cc(C(C)(C)C)c2O)c1O,72.1% (inactive),110% (inactive),95.7% (inactive),80.9% (inactive),98.1% (inactive),102% (inactive),104% (inactive),125% (inactive),66.1% (inactive),54.4% (inactive)
COC(=O)c1nc(-c2ccc(C)cc2)oc1Sc1ccc(C)cc1,104% (inactive),105% (inactive),96% (inactive),82.6% (inactive),106% (inactive),96.1% (inactive),95% (inactive),130% (inactive),86.9% (inactive),71.7% (inactive)
CCCCCCCCCCCCCCCCCCn1cc(COc2ccc(C=O)cc2)nn1,96.4% (inactive),90.1% (inactive),97.5% (inactive),93% (inactive),99.9% (inactive),104% (inactive),104% (inactive),105% (inactive),103% (inactive),92.4% (inactive)
O=C(Nc1ncc(Cc2cccc(C(F)(F)F)c2)s1)c1ccc2c(c1)OCCO2,40.1% (inactive),30.7% (inactive),35.3% (inactive),47.7% (inactive),44.9% (inactive),29.8% (inactive),24.6% (inactive),-2.08% (active),17.8% (inactive),9.32% (active)
CCOc1ccc(N2C(N)=NC(N)=NC2(C)C)cc1,-0.847% (active) and 107% (inactive),93.9% (inactive),32.2% (inactive) and 96.9% (inactive),42% (inactive) and 96.6% (inactive),40.9% (inactive),44.6% (inactive) and 102% (inactive),13.3% (inactive) and 98.4% (inactive),-5.18% (active) and 72.7% (inactive),9.4% (active) and 79.8% (inactive),39.2% (inactive) and 81.5% (inactive)
